Source: PubChem BioAssay AID1053188 (Broad Institute, 2014)
“And” between values parts separate entries of the source, which are not always exact repeats. Equal values may be shown once. Hit rate of the full screen: of about 83,000 compounds, about 780 (0.94%) were called active.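 How the source made its calls: active means mean inhibition of at least 50% with a set share of replicates also reaching that level; inconclusive means no clear call, values can overlap the other calls; inactive means the rest.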 Shown is part of a subset that was picked to be rich in actives.

Assay: CD40 pathway blockade in BL2 B cells – cell-based, luciferase reporter, single point, primary screen (AID 1053188);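 further: 0% = neutral control wells and 100% = IKK inhibitor VII at 50 µM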
Details: BL2 NF-kB luciferase reporter, CD40L-induced, 4 h, hits give high values; at 10 µM unless noted

Row | SMILES | inhibition
1 | CC1(C(=O)O)CCCN(C(=O)/C=C/c2ccccc2)C1 (stereo not drawn) | 4.26% (inactive)
2 | O=C(COC(=O)c1ccccc1)c1ccc2c(c1)OCCO2 | 101% (active)
3 | CN(C)C(=O)c1ccc(-c2ccc(C3[C@@H]4CN(C(=O)Nc5ccccc5)C[C@H]3N4)cc2)cc1 (stereo partly drawn) | 8.08% [at 25 µM] (inactive)
4 | CC(C)C[C@H](NC(=O)Nc1cccc(C(F)(F)F)c1)C(=O)O | 17.4% (inactive)
5 | CC(C)C#Cc1ccc([C@@H]2[C@@H](C#N)N(C(=O)C3CC3)[C@@H]2CO)cc1 | 3.05% [at 25 µM] (inactive)
6 | CCC(=O)Nc1nnc(S(=O)(=O)N2CCCc3ccccc32)s1 | 5.48% (inactive)
7 | COc1cc(OC)cc(C(=O)N[C@H](C(=O)NNC(=O)c2ccc(Br)cc2)C(C)C)c1 | -11.4% (inactive)
8 | Cc1ccc(/C([O-])=C(/C(=S)NCc2ccco2)[n+]2ccccc2)cc1[N+](=O)[O-] | 4.58% (inactive)
9 | COc1ccc2c(c1)c(=Cc1ccc(N(C)C)cc1)c1cc(-c3ccccc3)[n+](C)n12 | 104% (active)
10 | CC(C)NC(=O)N(C)C[C@H]1OCc2ccccc2-c2c(n(C)c3ccccc23)C(=O)N([C@H](C)CO)C[C@@H]1C | -3.58% (inactive)
11 | COc1ccc(CCNC(=O)CN(c2ccccc2)S(=O)(=O)c2ccccc2)cc1 | 11.3% (inactive)
12 | C=C(C)C[C@H]1CCn2cc(nn2)COCCNC1=O | 4.24% [at 25 µM] (inactive)
13 | O=C(CCCCCCCC(=O)N1CCCCC1)N1CCCCC1 | -9.37% (inactive)
14 | O=C(Nc1nnc(Cc2ccccc2)s1)c1cnccn1 | -14% (inactive)
15 | COC(=O)C1=C(N)Oc2c(oc(CO)cc2=O)C1c1c(F)cccc1Cl (stereo not drawn) | 1.5% (inactive)
16 | Cc1ccc(S(=O)(=O)Nc2ccc3c(c2)C(=O)N([C@@H](C)CO)C[C@@H](C)[C@H](CN(C)C(=O)Nc2cccc4ccccc24)OCCCC[C@H](C)O3)cc1 | 9.18% (inactive)
17 | C/C=C/c1ccc(OCC(O)CN2CCCCCCC2)c(OC)c1 (stereo not drawn) | 0.219% (inactive)
18 | Cc1ccc(OCCCC(=O)Nc2ccc3c(c2)OCCO3)cc1 | 8.39% (inactive)
19 | CCOC(=O)COc1nc(C)cc(C(F)(F)F)c1C#N | 7.91% (inactive)
20 | Oc1c(Cl)cc(Cl)c(Cl)c1Cc1c(O)c(Cl)cc(Cl)c1Cl | 90.9% (active)
21 | CCc1noc(C)c1C(=O)N1CCN(S(=O)(=O)c2cccc(C(F)(F)F)c2)CC1 | 1.62% (inactive)
22 | N#C[C@@H]1[C@H](c2ccccc2)[C@H](CO)N1C(=O)CN1CCOCC1 | -6.4% [at 25 µM] (inactive)

Row | SMILES | inhibition
23 | COc1ccccc1CNC(=O)COC(=O)CNS(=O)(=O)c1ccc(NC(C)=O)cc1 | 5.75% (inactive)
24 | N#C[C@H]1[C@@H](c2ccc(C#CC3CCCC3)cc2)[C@H](CO)N1C(=O)Nc1ccc(F)cc1 | 12% (inactive)
25 | CC1Cc2ccccc2N1S(=O)(=O)c1cccc(C(=O)NCC(c2ccco2)N2CCCC2)c1 (stereo not drawn) | 8.41% (inactive)
26 | N#C[C@H]1N[C@H](CO)[C@@H]1c1ccc(C#Cc2ccccc2F)cc1 | -56.4% [at 25 µM] (inactive)
27 | O=C(Nc1ccc2c(c1)OCCO2)C1CCCN(c2ncccn2)C1 (stereo not drawn) | -6.73% (inactive)
28 | CN1C(=O)c2cc(NC(=O)c3cccc(F)c3)ccc2OC[C@@H]2O[C@@H](CC(=O)NCC3CCCCC3)CC[C@H]21 | 28.6% [at 25 µM] (inactive) and 23.2% [at 25 µM] (inactive)
29 | CCCN(CC(=O)Nc1ccccc1C)C(=O)c1ccc(OCC(=O)N2CCOCC2)c(OCC)c1 | 23.3% (active)
30 | C[C@H]1CN([C@@H](C)CO)C(=O)CCCn2cc(nn2)CO[C@H]1CN(C)C(=O)Nc1cccc(C(F)(F)F)c1 | 3.26% [at 25 µM] (inactive)
31 | N/C(=N\OC(=O)c1ccc([N+](=O)[O-])cc1)c1ccccn1 | 68.1% (active)
32 | O=[N+]([O-])c1cccc(C2=NCCS2)c1 | 9.1% (inactive)
33 | O=C(COC(=O)c1ccncc1)Nc1ccc2c(c1)OCO2 | -1.31% (inactive)
34 | CN(Cc1ccc2nsnc2c1)Cc1nc(Cc2cccc(F)c2)no1 | 3.82% (inactive)
35 | Cc1ccc(/C=C/C(=O)OCC(=O)NCc2ccc(Cl)cc2)o1 | 50.7% (active)
36 | Cc1nc2cc3c(cc2s1)OCO3 | 3.54% (inactive)
37 | O=C(NCC1CCCO1)c1ccc(S(=O)(=O)Nc2ccc(F)cc2)cc1 (stereo not drawn) | 7.17% (inactive)
38 | COc1ccccc1C(=O)NC(CCSC)C(=O)NNC(=O)c1ccccc1C (stereo not drawn) | 0.904% (inactive)
39 | Cc1ccnc(Nc2nc3ccccc3s2)n1 | -62.3% (inactive)
40 | COc1ccc(S(=O)(=O)N2CCOCC2)cc1NC(=O)CSc1cc(C)ccc1C | 2.01% (inactive)
41 | CCOC(=O)C1(Cc2cccc(OC)c2)CCN(Cc2csc(C(C)=O)c2)CC1 | 21.6% (inactive)
42 | CCCCC(=O)Nc1ccc2c(c1)OCCO2 | -54.6% (inactive)
43 | Cc1noc(C)c1S(=O)(=O)Nc1ccc2c(c1)C(=O)N([C@@H](C)CO)C[C@@H](C)[C@H](CN(C)C(=O)Nc1cccc3ccccc13)OCCCC[C@H](C)O2 | 8.4% [at 25 µM] (inactive)
44 | CCc1nnc(NC(=O)c2cccc(S(=O)(=O)N(C)c3ccc(OC)cc3)c2)s1 | 2.59% (inactive)

Row | SMILES | inhibition
45 | N#C[C@H]1[C@H](c2ccc(C#Cc3ccc(F)cc3)cc2)[C@@H](CO)N1C(=O)C1CCCC1 | 58.9% (active)
46 | O=C(COc1ccccc1)Nc1ccc(C(=O)N2CCCC2)cc1 | -10.1% (inactive)
47 | N#C[C@@H]1[C@H](c2ccc(C#CC3CCCCC3)cc2)[C@@H](CO)N1S(=O)(=O)c1ccccc1 | 51.3% (active)
48 | COc1ccc2c(C)cc(SCC(=O)NCC3CCCO3)nc2c1 (stereo not drawn) | 1.77% (inactive)
49 | O=C(Nc1ccccc1)Nc1nc2ccccc2s1 | -102% (inactive)
50 | CC(OC(=O)C1CC(=O)N(Cc2ccccc2)C1)C(=O)Nc1ccccc1[N+](=O)[O-] (stereo not drawn) | 7.76% (inactive)
51 | c1ccc(C(=NNc2nc3ccccc3s2)c2ccccn2)cc1 | 72.5% (active)
52 | CCOC(=O)C1(C)NC(c2ccco2)C2C(=O)N(c3ccccc3)C(=O)C21 (stereo not drawn) | -6.84% (inactive)
53 | O=C(Nc1cccc(-c2cscn2)c1)C1CCN(Cc2ccsc2)CC1 | -0.734% (inactive)
54 | O=C(Nc1ccc(N2CCCCC2)cc1)c1cc(S(=O)(=O)N2CCOCC2)ccc1F | -16.8% (inactive)
55 | CSc1ncccc1C(=O)NC1CCCCCC1 | 3.02% (inactive)
56 | COC(=O)c1sc(NC(=O)COC(=O)C2CCC2)c(C(=O)OC)c1C | 2.99% (inactive)
57 | Cc1nnsc1C(=O)N/N=C/c1ccccc1Cl | 25% (inactive)
58 | NC(c1csc(NC(=O)Nc2cccc(C(F)(F)F)c2)n1)C1CCCCC1 (stereo not drawn) | 76.7% (active)
59 | O=C1C(Cl)=C(Oc2ccccc2)C(=O)c2ccccc21 | 100% (active)
60 | C[C@@H]1CC=CC[C@H](c2ccc(F)cc2)NC(=O)[C@@H](Cc2ccccc2)N(C)C(=O)c2ccccc2O1 (mixture of isomers) | 53.9% [at 25 µM] (active)
61 | Cc1ccc(S(=O)(=O)NCCC(=O)NNC(=O)C2COc3ccccc3O2)cc1 (stereo not drawn) | -6.13% (inactive)
62 | O=C(Nc1ccccn1)C1CCN(S(=O)(=O)c2ccc3c(c2)OCCO3)CC1 | -48.7% (inactive)
63 | COc1ccc(CN2CCC(c3nc4ccc(Cl)cc4[nH]3)CC2)cc1 | 7.72% (inactive)
64 | O=C(COC(=O)c1ccccn1)NNC(=O)c1ccc([N+](=O)[O-])cc1 | 0.903% (inactive)
65 | O=C(OCC(=O)N1CCCC1=O)c1cc(S(=O)(=O)N2CCOCC2)ccc1Cl | 17.8% (inactive)
66 | CCCN1[C@H](CO)[C@H](c2ccc(C#CC3CCCCC3)cc2)[C@@H]1CNC(=O)C1CC1 | -8.21% [at 25 µM] (inactive)

Row | SMILES | inhibition
67 | COc1ccccc1C(=O)NC(=O)COC(=O)C1CC1 | -63% (inactive)
68 | COc1ccc2c3c(n(C)c2c1)[C@H](CO)N(C(C)=O)CC31CN(Cc2ccc(Cl)cc2)C1 | 68% [at 25 µM] (active)
69 | Cc1ccc(S(=O)(=O)c2ccc(Oc3ccccc3)cc2)cc1 | 1.57% (inactive)
70 | CS(=O)(=O)N1[C@H](C#N)[C@H](c2ccc(C#CC3CCCC3)cc2)[C@H]1CO | -13.6% [at 25 µM] (inactive)
71 | O=C(NCCc1ccc(F)cc1)c1ccc(S(=O)(=O)N2CCCCC2)cc1 | -1.19% (inactive)
72 | C/C=C/c1cnc2c(c1)C(=O)N([C@@H](C)CO)C[C@@H](C)[C@@H](CN(C)C(=O)C1CCOCC1)O2 | -23% [at 25 µM] (inactive)
73 | O=C(O)C(c1cccs1)C1(O)CCCCC1 (stereo not drawn) | 6.28% (inactive)
74 | CCCNC(=O)C1CC(=O)N(c2ccc(OCc3ccccc3)cc2)C1 (stereo not drawn) | -7.3% (inactive)
75 | O=C(Cc1ccccn1)N1CC(=O)N2[C@H](CO)[C@@H](c3ccc(C#CC4CCCC4)cc3)[C@H]2C1 | -16.2% (inactive)
76 | O=C(Cn1cnc([N+](=O)[O-])n1)NCCc1ccccc1 | -4.08% (inactive)
77 | CCOc1ccc(S(=O)(=O)NCCC(=O)N2CCCCCCC2)cc1 | 7.35% (inactive)
78 | CN(Cc1cccc2ncccc12)C(=O)CC1C(=O)NCCN1Cc1ccc(F)cc1 (stereo not drawn) | -2.82% (inactive)
79 | O=C(NCCCN1CCCC1=O)c1ccc(S(=O)(=O)Nc2ccccc2)cc1 | 4.15% (inactive)
80 | CCC1CCC2(CC1)NC(=O)N(CC(=O)Nc1ccc(OC)cc1)C2=O (stereo not drawn) | -0.377% (inactive)
81 | CCn1cc(-c2cc(C(=O)O)on2)c(C)n1 | 8.77% (inactive)
82 | O=C(NNC(=O)C1CCN(c2ncccn2)CC1)c1ccccc1 | 16.9% (inactive)
83 | COc1ccc(NC(=O)Nc2ccc3c(c2)C(=O)N([C@@H](C)CO)C[C@H](C)[C@H](CN(C)Cc2ccc(C(F)(F)F)cc2)OCCCC[C@H](C)O3)cc1 | 8.72% (inactive)
84 | COc1ccc(S(=O)(=O)NCCc2c[nH]c3ccccc23)cc1OC | 6.21% (inactive)
85 | Fc1ccccc1COc1ccccc1CNCc1ccncc1 | 0.766% (inactive)
86 | Cc1ccsc1C(=O)OCC(=O)c1cc2ccccc2o1 | -95.3% (inactive)
87 | C[C@@H]1CN([C@@H](C)CO)C(=O)c2cc(C#CCc3ccccc3)cnc2O[C@@H]1CN(C)C(=O)C1CCOCC1 | 65% [at 25 µM] (active)
88 | COc1ccc(-c2ccc(C3[C@@H]4CN(S(=O)(=O)c5cn(C)cn5)C[C@H]3N4)cc2)cc1 (stereo partly drawn) | -4.84% (inactive)
